In the assay the target is Protein disulfide-isomerase (Homo sapiens) (UniProt P07237). Briefly: PDI inhibitors, insulin aggregation turbidity, dose response, biochemical, absorbance, cherry-picked samples (AID 602350).

SMILES strings stand for the structures. Potency and affinity values are given separately. Active and inactive are the calls of the source.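 Rule for the calls: active = absorbance falls by 30% or more versus neutral controls, with a potency fitted within twice the top valid dose; inconclusive = no clear call, values can overlap the other calls; inactive = change opposite to expected direction, plus the rest.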

Chain of Protein disulfide-isomerase (Homo sapiens) (P07237 whole entry, looked up): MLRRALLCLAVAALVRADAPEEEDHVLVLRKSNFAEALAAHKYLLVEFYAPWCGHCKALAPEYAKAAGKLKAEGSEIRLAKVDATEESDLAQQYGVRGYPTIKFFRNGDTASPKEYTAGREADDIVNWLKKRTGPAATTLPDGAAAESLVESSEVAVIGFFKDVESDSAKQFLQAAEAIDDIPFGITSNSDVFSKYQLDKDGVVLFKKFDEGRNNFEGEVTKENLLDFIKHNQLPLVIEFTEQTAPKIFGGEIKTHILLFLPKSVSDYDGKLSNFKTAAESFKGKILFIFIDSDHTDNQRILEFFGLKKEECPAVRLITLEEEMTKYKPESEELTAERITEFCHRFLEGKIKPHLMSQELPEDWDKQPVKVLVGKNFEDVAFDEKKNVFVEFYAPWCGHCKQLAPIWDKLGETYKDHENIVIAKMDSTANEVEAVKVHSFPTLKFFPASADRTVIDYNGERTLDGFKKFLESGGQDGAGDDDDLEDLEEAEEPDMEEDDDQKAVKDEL

As for `CCc1ccc(NC(=O)Nc2ccncc2)cc1`, the compound was called inactive.
With `CN(C)S(=O)(=O)c1ccc(C(=O)Nc2ccc3nc(N4CCOCC4)sc3c2)cc1` the entry was “inactive”; with `CCOc1ccc(NC(=O)CN(C)C(=O)c2cc(C)nc3ccccc23)cc1OCC`, “inactive”; with `C[C@H](CO)N1C[C@H](C)[C@H](CN(C)Cc2ccc(Oc3ccccc3)cc2)Oc2c(NS(C)(=O)=O)cccc2C1=O`, “inactive”.
With `CCOC(=O)c1c(CN2CCN(C)CC2)n(-c2ccccc2)c2cc(Br)c(O)cc12` the entry was “inactive”.
`CC(=O)c1ccc(OCc2cc(C(=O)N3CCCCC3c3cccnc3)no2)cc1` (stereo not given): the result was inactive.
Turning to `Cc1c(-n2cc(C(=O)c3cc(Br)ccc3O)cc(C#N)c2=O)c(=O)n(-c2ccccc2)n1C`, the outcome was inactive.
Consider `O=C(CCc1ccc(O)cc1)NN=Cc1cc(Br)ccc1O`, for which the compound was called inactive.
The value for `CN(C)C(=O)CSc1n[nH]c(-c2ccco2)n1` was “inactive”; that for `O=C(/C=C/c1ccc(N2CCCCC2)c([N+](=O)[O-])c1)c1ccc(O)cc1` was “inactive”; that for `CC1(C(=O)N2CCCCC2)CCN1C(=O)Cc1ccc(-c2ccccc2)cc1` (stereo not given) was “inactive”.
As for `CCOC(=O)c1c(CN2CCN(CCO)CC2)n(C)c2cc(Br)c(OC)cc12`, the result was inactive.
With `COc1ccc(N(Cc2cc3cc(OC)ccc3[nH]c2=O)C(=O)C2CCCO2)cc1` (stereo not given), the outcome was inactive.
With `CCOc1ccc(CCN2C(=O)C(=O)N([C@@H](CC(C)C)CN3CCC[C@@H]3CN3C(=O)C(=O)NC[C@@H]3Cc3ccccc3)C[C@@H]2Cc2ccc(O)cc2)cc1` the entry was “inactive”; with `COc1ccc(S(=O)(=O)NC(C)C(=O)Nc2ccccc2F)cc1` (stereo not given), “inactive”.
